Results reported in PubChem BioAssay.

What follows are compounds tested against Neurogenic locus notch homolog protein 3 (Homo sapiens) (UniProt Q9UM47) (assay: NOTCH3 binders on small-molecule microarray, primary screen, biochemical, 635/667 nm fluorescence (AID 1096)). Details: NOTCH3 binding, 635 nm fluorescence, higher = more signal.
Neurogenic locus notch homolog protein 3 (Homo sapiens), sequence (Q9UM47 whole entry, looked up): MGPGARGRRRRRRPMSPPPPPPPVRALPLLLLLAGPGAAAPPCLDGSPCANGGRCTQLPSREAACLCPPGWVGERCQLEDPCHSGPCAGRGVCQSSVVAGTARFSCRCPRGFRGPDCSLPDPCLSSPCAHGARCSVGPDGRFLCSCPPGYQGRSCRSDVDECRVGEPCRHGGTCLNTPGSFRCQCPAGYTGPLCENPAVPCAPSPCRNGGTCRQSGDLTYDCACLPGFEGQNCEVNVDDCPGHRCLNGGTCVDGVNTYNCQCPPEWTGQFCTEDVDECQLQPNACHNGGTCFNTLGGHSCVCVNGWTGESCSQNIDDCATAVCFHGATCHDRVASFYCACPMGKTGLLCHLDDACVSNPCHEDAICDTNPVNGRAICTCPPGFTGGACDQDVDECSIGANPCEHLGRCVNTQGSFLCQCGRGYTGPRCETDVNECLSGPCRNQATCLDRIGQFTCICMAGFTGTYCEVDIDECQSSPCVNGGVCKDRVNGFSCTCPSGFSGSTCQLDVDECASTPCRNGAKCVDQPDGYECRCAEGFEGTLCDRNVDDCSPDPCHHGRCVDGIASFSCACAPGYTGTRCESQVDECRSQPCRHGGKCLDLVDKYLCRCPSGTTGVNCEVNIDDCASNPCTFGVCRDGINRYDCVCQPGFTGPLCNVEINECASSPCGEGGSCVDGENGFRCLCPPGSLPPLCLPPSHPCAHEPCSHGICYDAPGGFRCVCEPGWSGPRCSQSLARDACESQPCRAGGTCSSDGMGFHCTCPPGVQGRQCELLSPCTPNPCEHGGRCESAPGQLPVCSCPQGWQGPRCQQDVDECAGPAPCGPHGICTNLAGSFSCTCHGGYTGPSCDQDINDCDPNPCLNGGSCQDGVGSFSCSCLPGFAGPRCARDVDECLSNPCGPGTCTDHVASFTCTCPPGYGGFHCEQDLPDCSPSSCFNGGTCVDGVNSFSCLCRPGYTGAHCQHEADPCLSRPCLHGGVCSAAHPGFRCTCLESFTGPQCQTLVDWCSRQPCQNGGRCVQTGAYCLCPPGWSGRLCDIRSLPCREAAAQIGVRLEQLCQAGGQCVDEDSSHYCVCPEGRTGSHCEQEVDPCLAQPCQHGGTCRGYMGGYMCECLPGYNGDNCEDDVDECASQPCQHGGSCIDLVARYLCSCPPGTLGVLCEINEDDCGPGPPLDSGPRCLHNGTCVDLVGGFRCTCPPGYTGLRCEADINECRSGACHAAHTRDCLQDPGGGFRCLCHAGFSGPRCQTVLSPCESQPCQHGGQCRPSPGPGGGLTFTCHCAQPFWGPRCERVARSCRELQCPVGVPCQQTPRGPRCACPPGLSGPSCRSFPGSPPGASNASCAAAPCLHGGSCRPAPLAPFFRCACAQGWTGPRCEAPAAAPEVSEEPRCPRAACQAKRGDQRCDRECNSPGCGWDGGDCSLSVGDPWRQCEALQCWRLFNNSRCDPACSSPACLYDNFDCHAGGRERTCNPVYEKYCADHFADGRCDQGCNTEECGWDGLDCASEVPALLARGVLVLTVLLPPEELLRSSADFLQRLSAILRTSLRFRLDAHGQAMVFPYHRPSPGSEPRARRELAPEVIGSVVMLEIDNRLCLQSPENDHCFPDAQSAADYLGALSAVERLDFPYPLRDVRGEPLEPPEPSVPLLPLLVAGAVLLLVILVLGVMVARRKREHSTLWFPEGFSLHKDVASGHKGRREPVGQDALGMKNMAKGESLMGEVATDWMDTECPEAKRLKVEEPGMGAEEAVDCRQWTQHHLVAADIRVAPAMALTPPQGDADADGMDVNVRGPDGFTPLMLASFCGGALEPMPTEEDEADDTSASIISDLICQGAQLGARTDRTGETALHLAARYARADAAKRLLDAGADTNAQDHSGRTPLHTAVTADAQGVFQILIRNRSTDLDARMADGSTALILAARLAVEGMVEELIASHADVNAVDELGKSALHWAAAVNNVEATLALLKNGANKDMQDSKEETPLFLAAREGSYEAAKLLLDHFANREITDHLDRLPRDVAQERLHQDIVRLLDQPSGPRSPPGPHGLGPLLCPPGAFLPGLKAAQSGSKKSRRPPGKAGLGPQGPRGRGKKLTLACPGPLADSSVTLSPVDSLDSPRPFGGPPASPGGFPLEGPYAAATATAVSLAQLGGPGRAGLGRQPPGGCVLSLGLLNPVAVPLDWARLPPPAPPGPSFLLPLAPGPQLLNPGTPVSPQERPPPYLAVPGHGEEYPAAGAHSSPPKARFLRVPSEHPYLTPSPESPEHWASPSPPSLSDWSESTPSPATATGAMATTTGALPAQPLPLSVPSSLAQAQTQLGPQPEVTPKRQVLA
With CCCCCCc1nc(CCCc2cc3c(c(CCCCCC)n2)[Si](C(C)C)(C(C)C)OC3)cc2c1[Si](C(C)C)(C(C)C)OC2 the composite z-score was -0.58.
COc1cccc(C(=O)O[C@H]2CC[C@]3(C)C4=C(CCC3C2(C)C)[C@]2(C)CC[C@H]([C@H](C)CCCC(C)C)[C@@]2(C)CC4)c1 (stereo not given in full) was tested, and the composite z-score was 0.618.
O=C1N(CCS(=O)(=O)c2ccccc2)Cc2ccccc2C[C@]12N=C(c1ccc(OCCCO)cc1)O[C@@H]2c1ccccc1 gave a composite z-score of 1.05.
O=C1C2C=CC(C(O)c3cccs3)N(Nc3ccccc3F)C2C(=O)N1c1ccccc1 (stereo not given) gave a composite z-score of 0.476.
Compound COc1ccc(NN2C(C(O)c3ccc(OC)c(OCc4ccccc4)c3)C=CC3C(=O)N(C4CCCCC4)C(=O)C32)cc1 (stereo not given) has a composite z-score of 1.05.
Work on CCOc1cc(C(O)C2C=CC3C(=O)N(c4ccccc4)C(=O)C3N2Nc2ccc([N+](=O)[O-])cc2)ccc1O (stereo not given) yielded a composite z-score of 0.782.
With COCCOC(=O)N1C(=O)[C@@]2(c3cc(C#CCNC(N)=O)ccc31)[C@H](C(=O)N1CCN(c3ncccn3)CC1)[C@H]1C(=O)O[C@H](c3ccccc3)[C@H](c3ccccc3)N1[C@@H]2c1ccccc1OCCO the composite z-score was 1.12.
C=CC[C@]1(C(=O)N2CCOCC2)N=C(c2ccc(OCCCO)cc2)O[C@H]1c1ccccc1 gave a composite z-score of 0.175.
Work on CCOC(=O)C1=CC[C@@H](c2ccccc2)N(S(=O)(=O)c2ccc(C)cc2)[C@H]1C(=O)OCC yielded a composite z-score of 0.0539.
In the case of CC=CC(O)C1C=CC2C(=O)N(c3ccccc3)C(=O)C2N1Nc1ccc(C(C)C)cc1 (stereo not given), the composite z-score is reported as 1.05.
O=C1OCCC=C[C@H]2OC34C=CCN(c5ccc6ccccc6c5)C(=O)[C@H]3N(CCCCCO)C(=O)[C@@H]4C12 (stereo not given in full) gave a composite z-score of -0.039.
In the case of CCOC(=O)C[C@H]1[C@H](OC(=O)c2ccc(C(=O)c3ccccc3)cc2)[C@@H](NC(=O)C2CCCCC2)c2cc(OCCCO)ccc2N1C(=O)c1ccccc1, the composite z-score is reported as -0.215.
In the case of [N-]=[N+]=Nc1ccccc1[C@@H]1OC(c2ccc(OCCCO)cc2)=N[C@]1(CCS(=O)(=O)c1ccccc1)C(=O)N1CCOCC1, the composite z-score is reported as 1.06.
With NC(=O)NCC#Cc1ccc2c(c1)[C@]1(C(=O)N2)[C@H](C(=O)N2CCCCCCC2)[C@H]2C(=O)O[C@H](c3ccccc3)[C@H](c3ccccc3)N2[C@@H]1c1ccc(OCCO)cc1 the composite z-score was 1.02.
For O=C(NCc1ccccc1)[C@]1(CCS(=O)(=O)c2ccccc2)N=C(c2ccc(OCCCO)cc2)O[C@@H]1c1ccccc1, the composite z-score was 1.07.
In the case of C=C(C(=O)CC[C@H](OC(C)=O)c1ccc(OCCO)cc1)C(C)C, the composite z-score is reported as 0.801.
Compound CCCCCN1CC=CC23O[C@@H]4/C=C\CCC(C)OC(=O)C4[C@H]2C(=O)N(CCCCCO)[C@@H]3C1=O (stereo not given in full) has a composite z-score of 0.0156.
O=C1[C@]2(CO)C=C(Br)[C@@H](C[C@@H]2c2ccccc2)[C@@]12CO2 showed a composite z-score of 0.224.
CC(C)C(O)C1C=CC2C(=O)N(c3ccccc3)C(=O)C2N1Nc1ccc(C#N)cc1 (stereo not given) gave a composite z-score of 0.903.
Compound O=C(CS)NCCCCCCNC(=O)[C@H]1C[C@H]2C(=O)N3CCC[C@H]3C(=O)N2[C@H]1c1cccc(OCCO)c1 has a composite z-score of 1.1.
COCC(=C=CC[C@H](O)c1ccc(OCCO)cc1)C[C@H](O)c1cc(Cl)cc(Cl)c1O gave a composite z-score of 1.12.
CN1CCC(CCCO)=CC1c1ccc(CN2CCCC2)cc1 (stereo not given) showed a composite z-score of 1.07.
For COCCOC(=O)N1C(=O)[C@@]2(c3cc(C#CCC(C(=O)OC)C(=O)OC)ccc31)[C@H](c1ccccc1OCCO)N1[C@H](c3ccccc3)[C@H](c3ccccc3)OC(=O)[C@H]1[C@@H]2C(=O)N1CCc2cc(OC)c(OC)cc2C1, the composite z-score was 0.729.
In the case of COc1ccc(CCNC(=O)[C@@]2(c3ccc([N+](=O)[O-])cc3)CC(=O)N(CC34CC5CC(CC(C5)C3)C4)[C@@H]2c2ccc(CO)cc2)cc1, the composite z-score is reported as 1.16.
Cc1ccccc1C(O)C1C=CC2C(=O)N(C)C(=O)C2N1Nc1ccccc1 (stereo not given) showed a composite z-score of 0.993.
O=C1c2ccccc2[C@@]2(Cc3ccccc3N(Cc3ccccc3)C2=O)[C@H](c2ccc(CO)cc2)N1C1CCCCC1 showed a composite z-score of 0.269.
O=C1O[C@H](c2ccccc2)[C@H](c2ccccc2)N2[C@H]1[C@@H](C(=O)Nc1nc3ccccc3s1)[C@]1(C(=O)Nc3ccccc31)[C@H]2c1ccc(O)cc1 gave a composite z-score of 1.15.
In the case of C=C[C@@H](COC(C)=O)N(Cc1ccc([N+](=O)[O-])cc1)S(=O)(=O)c1ccc(Br)cc1, the composite z-score is reported as 0.733.
CC(C)N1C(=O)c2ccccc2[C@@H](C(=O)NCCCN(C)C)[C@@H]1c1ccc(CO)cc1 gave a composite z-score of -0.807.
With CC(C)c1ccc(NN2C(C(O)c3cccc(O)c3)C=CC3C(=O)N(c4ccccc4)C(=O)C32)cc1 (stereo not given) the composite z-score was 1.06.
CCOC(=O)C[C@H]1[C@H](OC(=O)Cc2ccc3c(c2)OCO3)[C@@H](NC(=O)C2CCCCC2)c2cc(OCCCO)ccc2N1C(=O)Cc1ccc(OC)cc1 showed a composite z-score of 0.892.
COCCOC(=O)N1C(=O)[C@@]2(c3cc(C#CCC(C(=O)OC)C(=O)OC)ccc31)[C@H](C(=O)N1CCN(c3ncccn3)CC1)[C@H]1C(=O)O[C@H](c3ccccc3)[C@H](c3ccccc3)N1[C@@H]2c1ccc(OCCO)cc1 gave a composite z-score of 0.946.
COc1ccc(C#Cc2ccc3c(c2)[C@]2(C(=O)N3)[C@H](c3ccc(O)cc3)N3[C@H](c4ccccc4)[C@H](c4ccccc4)OC(=O)[C@H]3[C@@H]2C(=O)N2CCCCCCC2)cc1 showed a composite z-score of 1.07.
Compound O=C1OCC=C[C@H]2OC34C=CCN(c5ccc(Cl)cc5)C(=O)[C@H]3N(CCCCCCO)C(=O)[C@@H]4[C@@H]12 (stereo not given in full) has a composite z-score of -0.464.
Work on O=C1O[C@H](c2ccccc2)[C@H](c2ccccc2)N2[C@H]1[C@@H](C(=O)N1CCN(c3ncccn3)CC1)[C@]1(C(=O)Nc3ccccc31)[C@H]2c1ccc(OCCO)cc1 yielded a composite z-score of 1.1.
